Assay results: PubChem BioAssay (NCI)
The panel holds about 83,000 compounds, 20% with a hit somewhere; the sample as a whole holds those more often.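 How to read the values: 0–100, growth inhibition (40 = 60% inhibited); 0, no net growth; -100 to 0, cell death (-40 = 40% of starting cells died; -100 = all dead).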 Values without a mark were called inactive. Activity calls are given as the source filed them. Rule for the calls: active = growth percent below 10; inactive = the rest.

Experiments:
Assay in all cases: NCI-60 one-dose screen, 48 h (100 = growth as untreated, 0 = no growth, -100 = all killed)
Settings in all cases: 10 µM unless noted
DU-145 prostate = test system: DU-145 prostate
K-562 leukemia = test system: K-562 leukemia
MALME-3M melanoma = test system: MALME-3M melanoma
MDA-MB-231 breast = test system: MDA-MB-231 breast
RXF 393 renal = test system: RXF 393 renal
SF-268 CNS = test system: SF-268 CNS
SF-295 CNS = test system: SF-295 CNS
SF-539 CNS = test system: SF-539 CNS
UACC-257 melanoma = test system: UACC-257 melanoma
M14 melanoma = test system: M14 melanoma
HCT-15 colon = test system: HCT-15 colon
HT29 colon = test system: HT29 colon
SNB-75 CNS = test system: SNB-75 CNS
SNB-19 CNS = test system: SNB-19 CNS
U251 CNS = test system: U251 CNS
PC-3 prostate = test system: PC-3 prostate
SK-MEL-5 melanoma = test system: SK-MEL-5 melanoma
UACC-62 melanoma = test system: UACC-62 melanoma
LOX IMVI melanoma = test system: LOX IMVI melanoma
SK-MEL-28 melanoma = test system: SK-MEL-28 melanoma

SMILES	growth (DU-145 prostate)	growth (K-562 leukemia)	growth (MALME-3M melanoma)	growth (MDA-MB-231 breast)	growth (RXF 393 renal) [%]	growth (SF-268 CNS)	growth (SF-295 CNS)	growth (SF-539 CNS)	growth (UACC-257 melanoma)	growth (M14 melanoma)	growth (HCT-15 colon)	growth (HT29 colon)	growth (SNB-75 CNS)	growth (SNB-19 CNS)	growth (U251 CNS)	growth (PC-3 prostate)	growth (SK-MEL-5 melanoma)	growth (UACC-62 melanoma)	growth (LOX IMVI melanoma)	growth (SK-MEL-28 melanoma) [%]
O=C(Nc1cccc2c(O)c(N=Nc3ccc(S(=O)(=O)Nc4nccs4)cc3)cc(N=Nc3ccc(S(=O)(=O)Nc4nccs4)cc3)c12)C(Cl)Cl	33.8%	143%	138%	92.3%	71.2	66.2%	78.2%	86.6%	80.6%	110%	60.2%	62.8%	83%	73.6%	63.1%	15.7%	85.2%	89%	66.7%	82.9
CNS(=O)(=O)c1n[nH]nc1-c1cc(C(C)(C)C)c(O)c(C(C)(C)C)c1	110%	98.7%	88.3%	103%	114	99.3%	92.4%	99.4%	84.7%	95.9%	95.3%	108%	80.5%	107%	95.5%	97.2%	94.2%	100%	101%	105
CN(C)c1ccc(-c2ccc3[nH]c(=O)nc(-c4ccccc4)c3c2)cn1	65.1%	7.91% (active)	51.2%	44.6%	64.5	55.5%	39.5%	28.3%	80.8%	13.7%	28.1%	14.1%	27.9%	50.4%	38.1%	47.2%	39.6%	48.5%	38.5%	55.8
O=C(NCCc1ccc(O)c(O)c1)C12CC3CC(CC(C3)C1)C2	101%	92.6%	107%	85.5%	101	89.6%	128%	80.4%	98.8%	103%	91.8%	102%	82%	98.5%	101%	73.5%	96%	90.3%	89.1%	104
O=C(CC(SCc1ccccc1)c1ccccc1)c1ccccc1 (stereo not given)	95.5%	95.3%	98.5%	98.1%	86.4	87.6%	94.1%	99%	111%	87%	74.4%	86.8%	87.9%	88.6%	86.5%	88.8%	97.3%	85.3%	85.6%	105
O=C1/C(=C2/C=Nc3ccccc32)N(O)c2ccccc21	73.7%	19.6%	56.3%	64.9%	92.2	76%	71%	104%	45%	87.4%	49.5%	100%	102%	93%	84.9%	51%	68%	33.6%	33.5%	92.8
COC(=O)c1ccc(CSc2nnc(-c3c(C)nc4ccc(C)cn34)o2)cc1	106%	82.6%	111%	84.1%	97	102%	105%	103%	116%	105%	104%	111%	85.9%	94.2%	99.2%	106%	93.8%	89.2%	94.2%	103
COC(=O)c1c2c(c(C)[n+]([O-])c1C)C(=O)C(NCc1ccc(F)c(Cl)c1)=CC2=O	36.2%	5.87% (active)	-93.5% (active)	2.68% (active)	36.2	9.33% (active)	39%	3.31% (active)	-69.3% (active)	-19.6% (active)	8.29% (active)	5% (active)	109%	7.17% (active)	-20.4% (active)	5.89% (active)	-71.6% (active)	-42% (active)	9.57% (active)	57.9
COc1ccc(-c2nc(SC(C)C)nc(NNC(N)=S)c2C#N)cc1	77.7%	16.9%	51.7%	43.3%	63.7	62.5%	55.2%	50.1%	82.7%	53.8%	23.6%	85%	32.3%	38%	52.8%	55.6%	28.9%	22.2%	40.2%	58.7
CC(C)(C)n1cc(-c2ccnc(NCCCNS(=O)(=O)c3ccccc3)c2)c(-c2ccccc2)n1	83.7%	21.2%	82.7%	72%	62	93.1%	63.2%	66.4%	77.9%	67.1%	26.5%	24.7%	65.1%	89.4%	64.3%	35.6%	53.2%	61.8%	50.9%	97
CC1O[C@@H](OC2[C@H](OC(=O)/C=C/c3ccc(O)c(O)c3)C(COC3O[C@H](C)C(O)C(O)[C@@H]3O)O[C@@H](OCCc3ccc(O)c(O)c3)[C@H]2O)[C@@H](O)C(O)[C@H]1O (stereo not given in full)	106%	105%	88.1%	108%	125	103%	103%	94.2%	80.8%	97.1%	100%	100%	85.7%	107%	99.4%	99.9%	103%	101%	102%	110
c1c[nH]c(CNC2CCCCC2)c1	106%	103%	106%	129%	119	101%	105%	114%	119%	104%	104%	105%	108%	119%	102%	81.6%	118%	110%	89.7%	120
NC[C@H](O)c1ccc(O)c(O)c1	106%	106%	111%	78.8%	117	112%	123%	92%	109%	95.9%	104%	102%	120%	112%	106%	99.7%	104%	102%	94.2%	116
COc1ccc2c(c1)CCCN2c1c2ccccc2nc2ccccc12	5.71% (active)	9.39% (active)	55.3%	6.06% (active)	27.1	33.7%	8.45% (active)	-26.4% (active)	71.2%	3.64% (active)	12.5%	8.43% (active)	0.187% (active)	34.6%	14.1%	15.9%	2.04% (active)	5.34% (active)	12.2%	47
CCCCn1c(=O)c2c(nc(NCCc3ccc(O)c(O)c3)n2CCC)n(CCCC)c1=O	74.8%	37.7%	101%	58.6%	66.3	74.6%	94.7%	87.7%	89.6%	75.9%	39.4%	70.9%	68.8%	92.3%	77.2%	43.9%	83.1%	86.2%	57.4%	86.9
